Many of the other results were omitted from the sample, so hits are more common in it than they were.
FECH block – blocks human mitochondrial ferrochelatase activity | purified FECH, Ni-mesoporphyrin absorbance 550 nm | P22830 | calls only at 10 µM (by protocol) | AID 1671448 | 3.3% of 20,000 active;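 active = enzyme reaction rate more than 3 SD below the solvent-only control wells on the same plate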;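 also: lower slope than DMSO wells means FECH inhibition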
Target sequence (P22830 whole entry, looked up): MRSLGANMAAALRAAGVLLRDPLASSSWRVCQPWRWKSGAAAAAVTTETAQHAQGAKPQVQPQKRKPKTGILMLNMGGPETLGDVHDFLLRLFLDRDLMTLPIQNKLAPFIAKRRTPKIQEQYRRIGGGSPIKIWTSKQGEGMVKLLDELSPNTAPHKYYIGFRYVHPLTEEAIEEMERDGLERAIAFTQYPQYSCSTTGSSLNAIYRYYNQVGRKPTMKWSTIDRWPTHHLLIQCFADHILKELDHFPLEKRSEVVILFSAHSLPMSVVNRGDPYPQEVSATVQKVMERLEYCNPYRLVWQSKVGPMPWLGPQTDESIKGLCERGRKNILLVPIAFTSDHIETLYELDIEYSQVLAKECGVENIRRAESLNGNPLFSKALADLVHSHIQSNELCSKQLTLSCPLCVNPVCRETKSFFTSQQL
Calls only; n = inactive; + = active, no number.

SMILES	FECH block
CSc1nc(NCc2ccc(Cl)cc2)c(C#N)c(-c2ccccc2)n1	n
C=C(C)COc1ccc(C(=O)NC(C)Cc2cnccn2)cc1 (stereo not given)	+
CN(C)CC1(O)CCCN(c2nnnn2-c2ccccc2)CC1 (stereo not given)	n
CCCc1cc(Sc2ccc(NC(=O)c3cc(OC)cc(OC)c3)cc2)n2ncnc2n1	n
O=C(c1c(O)cccc1O)N1CCN(CCn2cncn2)CC1	n
COc1cc(NC(=O)N2CCC(n3cnc4cccnc43)CC2)cc(OC)c1	n
CC(=O)c1ccc(N2CCN(C(=O)CN3C(=O)CN(C)C(=O)c4ccccc43)CC2)cc1	n
CSc1ccc(-c2nc(CN3CCc4nc(N)sc4C3)c(C)o2)cc1	n
COc1ccc(CNc2nc3nc(CNc4cccc(C(F)(F)F)c4)cc(=O)n3[nH]2)cc1	n
CN1CCN2C[C@@H](NC(=O)c3[nH]ncc3Cl)C[C@H]2C1	n
CN(C)c1nccnc1N1CCC(N2CCCC(C(=O)N3CCCC3)C2)CC1 (stereo not given)	n
Cc1ccc(N2C(=O)CCS2(=O)=O)cc1S(=O)(=O)Nc1cccc(C)c1C	n
Cc1ccc(C(NC(=O)c2ccc(-n3cnnc3)cc2)c2cccs2)cc1 (stereo not given)	n
Cc1cccc(N(Cc2nc3nc(C)cc(C)n3n2)C(=O)C(C)C)c1	+
Cc1nc(C(C)C)cc(N(C)Cc2ncccc2C)n1	+
COc1cccc(OC)c1-c1ccc(-c2csc(N)n2)cc1	n
Cc1ccc(Cn2c(CNC(=O)c3ccncc3)nc3cccnc32)cc1	n
CCOc1ccc(N(Cc2nc3nc(C)cc(C)n3n2)C(=O)c2cccc(Cl)c2)cc1	n
CCc1c(C)nc2ncnn2c1Sc1ccccc1NC(=O)c1ccc(Br)o1	n
CCN(CC)CCn1ccnc1-c1ccc(C(=O)O)cc1	n
CCN(C1CCS(=O)(=O)C1)S(=O)(=O)c1cc(N2C(=O)CCS2(=O)=O)ccc1C (stereo not given)	+
Cc1cc(C)n2nc(CN(C(=O)Cc3ccccc3)c3ccc(F)cc3)nc2n1	n
Cc1ccccc1NC(=O)N1CCC(n2cnc3cccnc32)CC1	n
CN(C)CC(=O)Nc1ccc(C(=O)Nc2cnc3n2CCCC3)cc1	n
CCc1cc(Sc2ccc(NC(=O)Nc3cccc(F)c3)cc2)n2ncnc2n1	n
SMILES	FECH block
Cc1ccc(C(=O)NCCC2=CCCN(C3C=CCCC3)C2)cc1F (stereo not given)	n
O=C(NCc1ccccc1)C1CCN(c2ncnc3c2nc2n3CCCCC2)CC1	n
O=C(CCC(=O)N1CCc2cc(S(=O)(=O)Nc3ccc4c(c3)OCO4)ccc21)N1CCCCCC1	n
Cc1cccc(-c2ncc(CN3CCN(CC(=O)N4CCCC4)CC3)cn2)c1	n
Cc1cccc(Cn2c(CNS(=O)(=O)c3ccccc3)nc3cccnc32)c1	+
CCOc1ccc(NC(=O)CN2CCN(Cc3cccc(C)c3)S2(=O)=O)cc1	n
CCOc1ccc(NC(=O)CN2CCCN(Cc3ccc(C)cc3)S2(=O)=O)cc1	+
CCN1C(SCC(=O)Nc2cccc(C)c2C)=NS(=O)(=O)c2ccccc21	+
CCCCN(C(=O)CCNC(C)=O)C1CCCCCC1	n
O=C(CN1CCCN(Cc2ccc(Cl)cc2)S1(=O)=O)Nc1ccc(F)cc1	n
O=C(NCc1ccccn1)c1nc[nH]c1C(=O)N1CCC(O)C1 (stereo not given)	n
Cc1cccc(N(Cc2nc3nc(C)cc(C)n3n2)C(=O)c2ccco2)c1	n
COc1ccc(C(=O)Nc2cc(C)nn2-c2ncnc3c2cnn3-c2cccc(C)c2C)cc1	n
Cc1cc(C)n(CCn2ccnc2-c2cccc(-n3cccn3)c2)n1	n
Cc1cc(C)cc(NC(=O)NCCn2c(-c3ccncc3)nc3cccnc32)c1	n
CC(C)CN(C/C=C/c1ccccc1)C(=O)c1ccc2nccn2c1	n
Cc1cc(Nc2ccccc2)nc(Nc2ccc(NC(=O)C(C)(C)C)cc2)n1	n
Cc1ccc(C(=O)Nc2nc3n(n2)C(c2c(F)cccc2Cl)C=C(c2ccc(Cl)cc2)N3)cc1 (stereo not given)	n
Cc1cccc(NC(=O)N2CCC(n3cnc4cccnc43)CC2)c1	n
COc1ccc(-c2ncc3c(=O)n(Cc4cccc(C)c4)c(=O)n(C)c3n2)cc1	n
CCc1ccc(S(=O)(=O)NCc2nc3cccnc3n2Cc2ccc(F)cc2)cc1	n
O=C(NC1CCCCC1)c1nc[nH]c1C(=O)NCc1cccc(C(F)(F)F)c1	+
NC(=O)CN1CCCC(C(=O)NCCCc2ccccc2O)C1 (stereo not given)	n
CCc1c(C)nc2ncnn2c1Sc1ccc(NC(=O)c2cc(OC)c(OC)c(OC)c2)cc1	n
CC(=O)c1cccc(NC(=O)CN2CCCN(Cc3ccccc3Cl)S2(=O)=O)c1	n
SMILES	FECH block
CC(C)CC1(CO)CCCN(C(=O)c2cccc(C#CC(C)(C)O)c2)C1 (stereo not given)	+
Cc1ccc(C)c(NS(=O)(=O)c2cc(C(=O)N3CCCC3)cs2)c1	+
COc1ccc(-c2ncc3c(=O)n(Cc4cccnc4)c(=O)n(C)c3n2)cc1	+
Cc1cccc(S(=O)(=O)NCc2nc3cccnc3n2C2CCCC2)c1	n
O=C(Nc1nc2n(n1)C(c1ccc(Cl)cc1)C=C(c1ccc(Cl)cc1)N2)c1ccco1 (stereo not given)	n
Cc1cnc(C)c(-c2cc(O)c3c(c2)CN(C(=O)C2COCCN2)CCO3)n1 (stereo not given)	n
CN(C)c1nc2ncnc(SCC(=O)Nc3ccccc3F)c2s1	n
Cc1ccc(N2C(=O)CCS2(=O)=O)cc1S(=O)(=O)Nc1ccccc1Br	n
CCc1nc(OCC(=O)NC2CCCc3ccccc32)c2c(C)c(C)oc2n1 (stereo not given)	n
Cc1ccc(C(=O)N(Cc2nc3nc(C)cc(C)n3n2)c2cccc(C)c2)cc1	+
Cc1ncc(CO)c2cc(C3=NS(=O)(=O)c4ccccc4N3)c(=O)oc12	+
CCc1c(C)nc2ncnn2c1Sc1ccc(NC(=O)Nc2ccccc2Br)cc1	n
CN(C)S(=O)(=O)CCn1cnnc1	n
COc1ccc(-c2ncc3c(=O)n(Cc4cccc(OC)c4)c(=O)n(C)c3n2)cc1	n
CCC(C(=O)N(Cc1nc2nc(C)cc(C)n2n1)c1ccc(Cl)cc1)c1ccccc1 (stereo not given)	n
COc1cccc(-c2cc(N3CCN(C(=O)Nc4cc(C)cc(C)c4)CC3)ncn2)c1	n
O=c1cc(CNc2ccc(Br)cc2)nc2nc(NCc3ccccc3)[nH]n12	n
O=C(O)c1ccnc(-c2ccnc(-c3ccccc3)n2)c1	n
CCN(CC)S(=O)(=O)c1cc(N2C(=O)CCS2(=O)=O)ccc1C	n
CC(C)Cn1c(CNS(=O)(=O)c2ccc(Cl)cc2)nc2cccnc21	n
CCCc1cnc(C)nc1-c1cccc(NC(C)=O)c1	+
Nc1nnc(SCC(=O)NCCC2COc3ccccc3O2)s1 (stereo not given)	n
Cc1cccc(C(=O)Nc2nc3n(n2)C(c2c(F)cccc2Cl)C=C(c2ccc(Cl)cc2)N3)c1 (stereo not given)	+
CCc1nc2nc(C)c(NC(=O)Nc3ccc(C)c(Cl)c3)c(=O)n2[nH]1	n
O=C(Nc1nc2n(n1)C(c1ccc(F)cc1)C=C(c1ccc(Cl)cc1)N2)c1ccco1 (stereo not given)	n
Cc1ccc(Nc2nc(N3CCOCC3)nc3c2cnn3-c2ccccc2)cc1C	n
